Test results: PubChem BioAssay AID1159580 (chemical genetic matrix, 2015)
The campaign covered roughly 5,500 compounds. About 2,000 (36%) were called active. Inconclusive results (about 18%) are left out. Cut-off read from the data, not from the text of the source: active = normalized growth mostly below about 0.91 (no sharp cut-off); inconclusive = no clear call, values can overlap the other calls; inactive = mostly above about 0.92. Some of the results follow.

Assay: chemical genetic growth profiling, strain panel (AID 1159580);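 note: tested at 20 µM; growth read once vehicle control cultures reached saturation at 30 °C; 1 = growth at the plate median or of vehicle wells; lower values mean less growth of the strain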
Details: S. cerevisiae deletion strains, growth OD

Measured: normalized growth

CN(C)C(=O)Oc1cc(OC(=O)N(C)C)cc(C(O)CNC(C)(C)C)c1 (stereo not given)
inactive: locus YAL021C, strain ccr4, active compounds read low 1.02 | locus YAL026C, strain drs2, active compounds read low 1.03 | locus YAL030W, strain snc1, active compounds read low 1.02 | locus YBL061C, strain skt5, active compounds read low 1.02 | locus YBR009C, strain hhf1, active compounds read low 1.04 | locus YBR023C, strain chs3, active compounds read low 1.02 | locus YBR171W, strain sec66, active compounds read low 1.03 | locus YBR231C, strain swc5, active compounds read low 1.03 | locus YBR279W, strain paf1, active compounds read low 1.02 | locus YCL011C, strain gbp2, active compounds read low 1.03 | locus YCL016C, strain dcc1, active compounds read low 1.03 | locus YCL061C, strain MRC1, active compounds read low 1.03 | locus YCL069W, strain vba3, active compounds read low 1.03 | locus YCR088W, strain abp1, active compounds read low 1.03 | locus YDL005C, strain med2, active compounds read low 1.03 | locus YDL040C, strain nat1, active compounds read low 1.04 | locus YDR001C, strain nth1, active compounds read low 1.03 | locus YDR069C, strain doa4, active compounds read low 1.03 | locus YDR137W, strain rgp1, active compounds read low 1.04 | locus YDR159W, strain sac3, active compounds read low 1.05 | locus YDR195W, strain ref2 1.02 | locus YDR297W, strain sur2, active compounds read low 1.02 | locus YDR334W, strain swr1, active compounds read low 1.04 | locus YDR335W, strain msn5, active compounds read low 1.03 | locus YDR392W, strain spt3, active compounds read low 0.947 | locus YEL003W, strain gim4, active compounds read low 1.02 | locus YEL037C, strain rad23, active compounds read low 1.03 | locus YEL061C, strain CIN8 (second series), active compounds read low 1.03 | locus YER015W, strain faa2, active compounds read low 1.03 | locus YER016W, strain bim1, active compounds read low 1.04 | locus YER111C, strain swi4, active compounds read low 1.03 | locus YER155C, strain BEM2 (second series), active compounds read low 1.03 | locus YFR010W, strain ubp6, active compounds read low 1.03 | locus YGL167C, strain pmr1, active compounds read low 1.03 | locus YGL173C, strain kem1, active compounds read low 1.04 | locus YGL227W, strain vid30, active compounds read low 1.04 | locus YGL240W, strain doc1, active compounds read low 1.03 | locus YGL253W, strain hxk2, active compounds read low 1.03 | locus YHR013C, strain ard1, active compounds read low 1.02 | locus YHR027C, strain rpn1, active compounds read low 1.04 | locus YHR030C, strain SLT2, active compounds read low 0.977 | locus YHR079C, strain IRE1, active compounds read low 0.991 | locus YHR142W, strain chs7, active compounds read low 1.02 | locus YJL092W, strain hpr5, active compounds read low 1.02 | locus YJL095W, strain BCK1 (second series), active compounds read low 1.03 | locus YJL095W, strain BCK1, active compounds read low 1.01 | locus YJL115W, strain asf1, active compounds read low 1.03 | locus YJL129C, strain trk1, active compounds read low 1.04 | locus YJL154C, strain vps35, active compounds read low 1.03 | locus YJL164C, strain tpk1, active compounds read low 1.01 | locus YJL166W, strain qcr8, active compounds read low 1.02 | locus YJL187C, strain SWE1, active compounds read low 1.02 | locus YJR066W, strain TOR1, active compounds read low 0.921 | locus YKL160W, strain elf1, active compounds read low 1.01 | locus YKR026C, strain gcn3, active compounds read low 1.03 | locus YKR091W, strain srl3, active compounds read low 1.03 | locus YLL001W, strain dnm1, active compounds read low 1.04 | locus YLL026W, active compounds read low 1.02 | locus YLL041C, strain sdh2, active compounds read low 1.03 | locus YLR027C, strain aat2, active compounds read low 1.03 | locus YLR113W, strain HOG1, active compounds read low 1.01 | locus YLR221C, strain rsa3, active compounds read low 1.02 | locus YLR258W, strain gsy2, active compounds read low 1.03 | locus YLR262C, strain YPT6 (second series), active compounds read low 1.03 | locus YLR320W, strain mms22, active compounds read low 1.04 | locus YLR342W, strain FKS1, active compounds read low 1.03 | locus YLR357W, strain rsc2, active compounds read low 1.02 | locus YLR370C, strain arc18, active compounds read low 1.03 | locus YLR384C, strain iki3, active compounds read low 1.02 | locus YML120C, strain ndi1, active compounds read low 1 | locus YMR058W, strain fet3, active compounds read low 1.03 | locus YMR125W, strain sto1, active compounds read low 1.04 | locus YMR129W, active compounds read low 1.02 | locus YMR205C, strain PFK2, active compounds read low 1.05 | locus YMR231W, strain pep5, active compounds read low 1.03 | locus YNL071W, strain lat1, active compounds read low 1.03 | locus YNL183C, strain NPR1, active compounds read low 0.934 | locus YNL209W, strain ssb2, active compounds read low 1.02 | locus YNL248C, strain rpa49, active compounds read low 1 | locus YNL322C, strain KRE1 (second series), active compounds read low 1.03 | locus YNR049C, strain mso1, active compounds read low 1.03 | locus YOR001W, strain rrp6, active compounds read low 0.999 | locus YOR070C, strain gyp1, active compounds read low 1.02 | locus YOR080W, strain dia2, active compounds read low 1.03 | locus YOR083W, strain WHI5, active compounds read low 1.01 | locus YOR106W, strain vam3, active compounds read low 1.03 | locus YOR231W, strain MKK1, active compounds read low 1.03 | locus YOR265W, strain rbl2, active compounds read low 1.03 | locus YOR270C, strain vph1, active compounds read low 1.06 | locus YOR290C, strain snf2, active compounds read low 0.989 | locus YPL051W, strain arl3, active compounds read low 1.01 | locus YPL078C, strain atp4, active compounds read low 1.02 | locus YPL106C, strain sse1, active compounds read low 1.05 | locus YPL240C, strain hsp82, active compounds read low 1.03 | locus YPL256C, strain CLN2, active compounds read low 0.984
